Results from PubChem BioAssay (NCI).
Several values for one entry are separate records, joined by “and”; a condition that tells them apart may be missing. Equal entries are not always repeated. The panel holds about 83,000 compounds, 20% with a hit somewhere; the sample as a whole holds those more often.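 A percent growth of 40 corresponds to 60% growth inhibition; 0 means no net growth; -100 means all cells died. Active threshold: below 10.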 Activity calls are given as the source filed them.

The compounds below were run on IGROV1 ovarian (assay: NCI-60 one-dose screen, 48 h (100 = growth as untreated, 0 = no growth, -100 = all killed)). Settings: 10 µM unless noted.
Experimental: Growth inhibition of the IGROV1 human tumor cell line is measured as a screen for anti-cancer activity. Cells are grown in 96 well plates and exposed to the test compound for 48 hours. Compounds are tested at a single concentration, which is 10^-5 M for most compounds. The reported endpoint is percent growth (GI% or GIPRCNT), where numbers from 0 - 100% represent growth inhibition, and numbers from -100% - 0 represent cell death. For example, a value of 40 represents 60% growth inhibition. A value of 0 means no net growth occurred over the course of the experiment. A value of -40 indicates 40% of cells at the beginning of the experiment died by the end of the experiment. A value of -100 means all cells are dead at the end of the experiment.
NCI-60 Human Tumor Cell Lines Screen was performed using the standard one-dose NCI protocol, which is described in more detail at https://dtp.cancer.gov/discovery_development/nci-60/default.htm.
Compounds with GIPRCNT values below 10 were considered active. Activity score was based on GIPRCNT using the following formula: […]
Score is 0 for GIPRCNT values of 100 or above, 50 for GIPRCNT values of 0, and 100 for GIPRCNT values of -100.

Row | SMILES | growth
1 | COc1ccc(N)cc1OC | 107% (inactive)
2 | COc1ccc2c(c1)c(-c1nc(-c3cn(C)c4ncccc34)cs1)cn2CCCCN1CCOCC1 | 67.8% (inactive)
3 | COc1ccc2c(c1)C1(C)CCN(C)CC(C1)C2O (stereo not given) | 86.9% (inactive)
4 | O=[N+]([O-])c1c(Cl)cc(Cl)c([N+](=O)[O-])c1Cl | 100% (inactive)
5 | CCCC(C)SP(=S)(SC(C)CCC)SC(C)CCC (stereo not given) | 109% (inactive)
6 | CN1CCc2cc3c(cc2C1O)OCO3 (stereo not given) | 117% (inactive) and 108% (inactive)
7 | O=C(Cc1ccccc1)NC(O)C(Cl)(Cl)Cl (stereo not given) | 115% (inactive)
8 | Cc1cc(N(CCCl)CCCl)ccc1/C=N\NC(=O)c1cccnc1 | 79.9% (inactive) and 82.6% (inactive)
9 | CCCCCCCCCCCCCCCCCC1OCC(COC(=O)O[C@@H](C(=O)O[C@H]2C[C@@]3(O)[C@@H](OC(=O)c4ccccc4)[C@@H]4[C@]5(OC(C)=O)CO[C@@H]5C[C@H](O)[C@@]4(C)C(=O)[C@H](OC(C)=O)C(=C2C)C3(C)C)[C@@H](NC(=O)c2ccccc2)c2ccccc2)O1 (stereo not given in full) | 47.6% (inactive)
10 | CCOP(=O)(NC)OCC | 105% (inactive)
11 | COc1ccc(CN)cc1OC | 110% (inactive) and 101% (inactive)
12 | Cc1cc[n+](CCc2ccccc2)cc1 | 94.7% (inactive) and 82.5% (inactive)
13 | Cc1cc(NC(=O)NCCCOc2ccc(N3C(N)=NC(N)=NC3(C)C)cc2Cl)ccc1S(=O)(=O)F | 25% (inactive)
14 | O=S(=O)(c1ccc(O)cc1)c1ccccc1O | 117% (inactive)
15 | O=C(O)C(Br)CBr (stereo not given) | 104% (inactive)
16 | CC(=O)c1cccc(S(=O)(=O)F)c1 | 103% (inactive)
17 | CC/C(Cc1ccccc1)=C(\c1ccc(OCCN2CCCC2)cc1)c1ccc(OC(=O)NCc2ccccc2)cc1 | 40% (inactive)
18 | O=C1CN2CCC1CC2 | 108% (inactive)
19 | CCOP(=O)(OCC)C(=O)N(CC)CC | 112% (inactive)
20 | C=CC[PH+](c1ccccc1)c1ccccc1.C=CC[PH+](c1ccccc1)c1ccccc1.[Pt+2].[S-]c1nc2ccccc2[nH]1.[S-]c1nc2ccccc2[nH]1 | -23.4% (active)

Row | SMILES | growth
21 | ClCc1ccc(Cl)c(Cl)c1 | 94.7% (inactive)
22 | CCOC(=O)C1C(C=C(C)C)C1(C)C (stereo not given) | 120% (inactive)
23 | CC[C@H](C)[C@H]1O[C@]2(C=C[C@@H]1C)C[C@@H]1C[C@@H](C/C=C(\C)[C@@H](O[C@H]3C[C@H](OC)[C@@H](O[C@H]4C[C@H](OC)[C@@H](NC)[C@H](C)O4)[C@H](C)O3)[C@@H](C)/C=C/C=C3\CO[C@@H]4[C@H](O)C(C)=C[C@@H](C(=O)O1)[C@]34O)O2 | -31.9% (active)
24 | C[C@]12CC[C@H]3[C@@H](CC=C4c5nc(-c6ccc(Br)cc6)sc5CC[C@@]43C)[C@@H]1CC[C@@H]2O | 99.1% (inactive)
25 | Cc1c(C)c(N)c(C)c(C)c1N | 80.7% (inactive)
26 | C(=NC1CCCCC1)=NC1CCCCC1 | 108% (inactive) and 88.4% (inactive)
27 | COCC1OC2OC3C(COC)OC(OC4C(COC)OC(OC5C(COC)OC(OC6C(COC)OC(OC7C(COC)OC(OC8C(COC)OC(OC1C(O)C2O)C(O)C8O)C(O)C7O)C(O)C6O)C(O)C5O)C(O)C4O)C(O)C3O (stereo not given) (tested in a mixture with another compound) | 184% (inactive)
28 | CN(C)C(=S)SSC(=S)N(C)C | 99.1% (inactive)
29 | Cc1cc2c(cc1-c1ccnc(/C=C/C(=O)O)c1)C(C)(C)CCC2(C)C | 100% (inactive)
30 | CC[C@@H](C)C(=O)O[C@H]1[C@H](O)[C@H]2[C@@H](CN3C[C@@H](C)CC[C@H]3[C@@]2(C)O)[C@@H]2C[C@]34O[C@]5(O)[C@@H](OC(=O)[C@@](C)(O)CC)CC[C@@]3(C)[C@@H]5[C@@H](OC(C)=O)[C@@H](OC(C)=O)[C@H]4[C@@]21O | 106% (inactive)
31 | C[C@]12CC[C@H]3[C@@H](C[C@@H]4SC(Nc5cccc(F)c5)=N[C@@]45CC(=O)CC[C@]35C)[C@@H]1CCC2=O | 60% (inactive)
32 | CN1CCC2(CC1)C(C#N)C(=O)NC(=O)C2C#N (stereo not given) | 123% (inactive)
33 | CC1(C)N=C(N)N=C(N)N1c1ccc(CCC(=O)Nc2ccc(S(=O)(=O)F)cc2)cc1 | 25.8% (inactive)
34 | C/C(=C(\c1ccc(OCCN2CCOCC2)cc1)c1ccc(OC(=O)Cc2ccccc2)cc1)c1ccc(Cl)cc1 | 106% (inactive)
35 | COc1ccc(O)c2c(=O)c3c(OC)cc4c(c3oc12)[C@@H]1C=CO[C@@H]1O4 | 16.3% (inactive)
36 | CCC(=O)C(CC(C)[N+](C)(C)C)(c1ccccc1)c1ccccc1 (stereo not given) | 101% (inactive)
37 | CC1(C)C=Cc2c(ccc3c2[N+]([O-])=C2C3=C[C@@]34NC(=O)[C@]5(CCCN5C3=O)C[C@@H]4C2(C)C)O1 | 55.6% (inactive)
38 | COc1ccc(C(C#N)C(C)=O)cc1 (stereo not given) | 114% (inactive)
39 | O=c1c2ccccc2nc(-c2ccccc2Cl)n1-c1nnc(C(F)(F)F)s1 | 37.6% (inactive)
40 | C[C@]12CC[C@@H](OC(=O)N(CCCl)N=O)C[C@@H]1CC[C@@H]1[C@@H]2CC[C@]2(C)C(=O)CC[C@@H]12 | -13.9% (active)
